High-throughput results as filed in PubChem BioAssay.
rat GALR2 ag – GALR2 (rat) receptor agonism. cell-based GALR2 agonist screen. activation, % at 10 µM. hit rate 0.5% among 16,000. AID 833; in the data active = activation above about 15%
Luminol counter – quenches luminol chemiluminescence in Nox1 counter-screen; hit rate 0.4% among 16,000; HRP/luminol/H2O2 chemiluminescence counterscreen; inhibition, % at 6.7 µM; also: reference of the scale not given here
NOTCH agonist – NOTCH pathway agonism; AID 434982; activation, % at 2.5 µM; NOTCH signaling luciferase reporter cells, luminescence; hit rate 0.4% among 15,000; in the data active = activation above about 2.2%
Nox1 inhibitor – blocks human NADPH oxidase 1 activity | Q9Y5S8 | HT29 cells, luminol chemiluminescence ROS | inhibition, % at 6.7 µM | hit rate 0.81% among 16,000 | AID 1792
PME-1 Maybridge – inhibitors of human PME-1 in Maybridge library | Q9Y570 | hit rate 0.5% among 16,000 | AID 2291 | recombinant PME-1, FP-Rh probe fluorescence polarization | inhibition, % at 9 µM; in the data active = inhibition above about 30%
Target sequence (Q9Y570 whole entry, looked up): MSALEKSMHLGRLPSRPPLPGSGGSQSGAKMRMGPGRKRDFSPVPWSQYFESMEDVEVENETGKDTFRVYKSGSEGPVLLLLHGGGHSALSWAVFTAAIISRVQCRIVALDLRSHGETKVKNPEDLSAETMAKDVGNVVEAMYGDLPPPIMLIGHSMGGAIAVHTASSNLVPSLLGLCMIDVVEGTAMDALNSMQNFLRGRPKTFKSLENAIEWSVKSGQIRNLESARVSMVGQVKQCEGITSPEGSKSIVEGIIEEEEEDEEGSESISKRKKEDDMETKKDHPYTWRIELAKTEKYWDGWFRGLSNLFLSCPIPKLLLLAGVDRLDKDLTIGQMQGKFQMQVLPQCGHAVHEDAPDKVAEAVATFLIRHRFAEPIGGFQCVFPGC
Each line names hits and unclear results; the compound was inactive in the other large screens. This is a sample that favours compounds with a hit; in the whole collection about 2.5% have one here. Rule as the data show it, unless noted: active = inhibition above about 75%; inactive = the rest.

CN(C)c1ccc(NC(=O)Nc2cccs2)cc1	Nox1 inhibitor 91.6
Cc1cc(C(=O)NNc2cc(Cl)ccc2Cl)no1	Nox1 inhibitor 81.0
C/C(=N\NC(=S)NC(C)(C)C)c1sc(-c2ncc(C(F)(F)F)cc2Cl)nc1C	rat GALR2 ag 18.8
O=C(c1cccs1)N1CCc2ccccc2C1	rat GALR2 ag 34.0
CSc1cccc(NC(=S)NCCCO)c1	none
CCOC(=O)C(=NNc1ccc(OC)cc1[N+](=O)[O-])C(=O)OCC	none
Cc1ccc(S(=O)(=O)NC(=O)Nc2c(C)n(C)n(-c3ccccc3)c2=O)cc1	Nox1 inhibitor 92.4
Cc1c(C)c(C)c(CSCc2n[nH]c(=S)n2-c2ccc(F)cc2)c(C)c1C	none
CCOC(=O)CSc1sc(C(=O)OCC)c(-c2cccs2)c1C#N	none
FC(F)(F)c1cccc(CSc2n[nH]c(=S)s2)c1	Luminol counter 99.0
Cc1c(S(=O)(=O)c2ccc(Cl)cc2)csc1C(=O)Nc1ccc2c(c1)COCO2	none
Cc1cccc(Cl)c1NNC(=O)Nc1c([N+](=O)[O-])c(C)nn1C	none
COc1ccc(-c2nc(N(C)c3ccccc3)[nH]c(=O)c2C#N)cc1	NOTCH agonist 3.5
Cc1noc(C)c1C(=O)NNc1cc(Cl)ccc1Cl	none
c1ccc2c3c([nH]c2c1)CCCCCC3	none
O=C(Nc1ccc(F)c(F)c1)C1CCC1	none
O=[N+]([O-])c1ccc(NC(=S)Nc2cccc(C(F)(F)F)c2)cc1	none
O=C1Nc2ccccc2/C1=C\c1cccc2ccccc12	none
COc1cccc(C(=O)CSc2nsc(SCC(=O)c3cccc(OC)c3)c2C#N)c1	Nox1 inhibitor 88.4
CC(=O)Nc1ccc(NC(=O)c2c(Cl)cccc2Cl)c(C)c1	rat GALR2 ag 41.2
Cc1cccc(NNC(=O)C2CCC2)c1	Luminol counter 101.0
CCOC(=O)c1sc(Nc2ccccc2)c(-c2nc3ccccc3[nH]2)c1N	PME-1 Maybridge 30.9
NC(=O)NCc1ccccn1	none
Cn1c(C(=O)N/N=C/c2cccs2)cnc1SCc1ccc(Cl)cc1	none
CCSc1ccc2c3c(cccc13)C(=O)N(Cc1ccccc1)C2=O	rat GALR2 ag 128.0
CCCCCCSc1n[nH]c(=S)s1	Luminol counter 96.3
O=C1C=CC(=O)N1c1cc(C(F)(F)F)ccc1Cl	none
Cc1ccc(NCN2C(=O)c3ccc([N+](=O)[O-])cc3C2=O)cc1	Nox1 inhibitor 76.8
Cn1ccc(-c2cccc([N+](=O)[O-])c2)n1	none
Nc1nc(Nc2ccccc2)n[nH]1	Nox1 inhibitor 77.5 (no result: NOTCH agonist)
CSc1nnc(SC2=CC(=O)CC(c3ccccc3)C2)s1 (stereo unspecified)	NOTCH agonist 3.3
CC(C)(C)c1csc(NNC(=O)c2ccc(Cl)cc2)n1	Nox1 inhibitor 85.3
Cn1nc(-c2ccccc2)c(O)c(N=Nc2ccccc2)c1=O	Nox1 inhibitor 97.0
CCC(=O)Nc1ccc2c(c1)N(CC)C(C)(C)CC2C (stereo unspecified)	Nox1 inhibitor 93.4
Cc1ccc(-n2[nH]c(C)c(C=Nc3ccc(OC(F)(F)F)cc3)c2=O)cc1	none
FC(F)(F)c1cc(-c2nsc(N3CCOCC3)n2)cc(C(F)(F)F)c1	rat GALR2 ag 21.8
O=c1[nH]c2cccnc2[nH]c1=O	none
FC(F)(F)c1cccc(-n2c(Cc3ccccc3)n[nH]c2=S)c1	none
CSc1cccc(N/C(=N\S(=O)(=O)c2ccccc2)NN)c1	PME-1 Maybridge 43.4
Cc1ccc(S(=O)(=O)NC(=O)Oc2ccc(-c3csnn3)cc2)cc1	Luminol counter 102.7
Cc1cccc2c(O)c(N=Nc3ccccc3)c(=O)oc12	none
O=C(Nc1ccc(Cl)cc1)c1cc2ccccc2o1	none
Cc1c(S(=O)(=O)c2ccc(Cl)cc2)csc1C(=O)Nc1ccc(F)cc1F	rat GALR2 ag 21.9
C=CCNC(=O)c1ccc(C(F)(F)F)nc1C	none
c1ccc2c(c1)Nc1nc3ccccc3nc1N2	Nox1 inhibitor 84.8
O=C1c2cccc3c(Sc4ccccc4)ccc(c23)C(=O)N1NCCO	none
O=C(CSc1n[nH]c(=O)n1-c1ccc2c(c1)OCCO2)c1csc2ccccc12	none
C=CCSc1nnc(-c2ccc(Cl)cc2)n1CC(OC)OC	none
Cc1ccc(-n2c(-c3cnccc3C(F)(F)F)noc2=O)c(C)c1	none
CSC(=N)n1nc(SC)nc1N	NOTCH agonist 2.8
Cn1ncc(C(=O)NC(=O)Nc2ccc(F)cc2)c1[N+](=O)[O-]	Nox1 inhibitor 77.7
O=[N+]([O-])c1c(N2CCOCC2)ccc2nsnc12	rat GALR2 ag 55.5
O=C1CCC2=C(CCCC2)N1c1ccccc1	none
O=C(C1=NNCC1c1ccc2c(c1)OCO2)c1ccc2ccccc2c1 (stereo unspecified)	none
Cc1cc(C2=Nc3ccccc3SC2)ccc1Cl	none
CSc1cccc(NC(=S)NCc2ccc(C#N)cc2)c1	PME-1 Maybridge 60.6
